From PubChem BioAssay AID651820 (National Center for Advancing Translational Sciences (NCATS), 2012)
The whole screen tested about 340,000 compounds, of which about 12,000 (3.5%) were called active. Not shown: some 18% with an inconclusive outcome. The sample holds actives, similar compounds and a random draw of the others, so the mix is not that of the screen. A number with no mark means an inactive call. Calls come from the whole dose curve; as a rule, active = well fitted inhibition curve with a large enough effect; inconclusive = small, poorly fitted or top-dose-only effect, or another doubt; inactive = no such curve, though single readings can be large or run the other way.

Experiment: qHTS Assay for Inhibitors of Hepatitis C Virus (HCV)
Conditions: Huh7.5.1 HCVcc-Cre infection, luciferase reporter, 44 h; series mostly up to 41.8 µM; activity change, negative = inhibition: at the top concentration
Outline: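 Compounds are dispensed onto cells plated 4 h earlier at 1,000 per well, with HCVcc-Cre virus (about 0.5 moi) added next. Following 44 h of culture, luminescent signal is measured for 15 sec after 15 min with substrate at room temperature.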
% is set by controls: 0 for no effect and ±100 for the full control effect; potency is the fitted concentration of half-maximal effect.

SMILES	activity change, negative = inhibition	Potency
CCCCC/C=C/C1=CC(=O)C[C@H](c2ccc(Cl)cc2)C1	-4.66%	–
COc1cc(-n2c(=S)[nH]c3ccc(C)cc3c2=O)c(Cl)cc1Cl	–	10 µM (active)
CCN(CC)C(=O)[C@H]1C[C@H](CC(=O)NCC23CC4CC(CC(C4)C2)C3)C(=O)N2CCc3c([nH]c4cc(CCC(=O)N(C)C)ccc34)[C@]12C	-5.73% [at 8.37 µM]	–
CC1CCN(C(=O)COC(=O)CCC(=O)c2cccs2)CC1	-5.03%	–
COc1ccc(C(=O)C(C)OC(=O)c2cccc(S(=O)(=O)Nc3c(C)n(C)n(-c4ccccc4)c3=O)c2)cc1 (stereo not given)	16.1%	–
Cc1ccc(NC(=O)CCN2C(=O)c3ccccc3C2=O)cc1C	-7.16%	–
CCCCn1c(SCC(=O)N2CCCC2=O)nc2cc(S(N)(=O)=O)ccc21	14.2%	–
O=C(Nc1ccccc1)N1CCC(C(=O)N2CCN(Cc3ccccc3)CC2)CC1	8.63%	–
CCC[C@H]1CCCC/C=C\CCCC(=O)OCCN1C(=O)OC(C)(C)C	0.716%	–
c1ccc(-c2cc(-c3ccccc3)[nH]n2)cc1	-23.8%	–
CCc1ccccc1NC(=O)NCCN1CCCCC1	-6.99%	–
CN(C)S(=O)(=O)c1cccc(NC(=O)COc2ccc3ccccc3c2)c1	–	22.4 µM (active)
COc1ccc(C2CC(c3cccs3)=NN2C(=O)CCC(=O)O)cc1OC (stereo not given)	4.23%	–
CC(C)c1ccc(C=NNc2ccc([N+](=O)[O-])cn2)cc1	-13.8%	–
C=C(C)CNc1cc(S(=O)(=O)N2CCOCC2)ccc1Oc1ccccc1	-4.73%	–
COCC(=O)N(C)[C@H]1C[C@H]2c3cc(Oc4ccccc4C)ccc3CCN2C(=O)[C@H]1[C@H](C)O	1.89%	–
COc1ccc(OC)c(CNC(=O)Cn2nc(C)c3c(C)n(-c4ccc(C)cc4)nc3c2=O)c1	–	3.98 µM (active)
CC(C)(C)OC(=O)CNC(=O)c1[nH]cnc1C(=O)N[C@@H](CCCCN)C(=O)OC(C)(C)C	21.6%	–
Cc1cc(C)c(-c2c(O)c3ccccc3n(C)c2=O)c(C)c1	–	11.2 µM (active)
COc1ccccc1OCC(O)CN1CCOCC1 (stereo not given)	27.6%	–
CC(=O)Nc1ccc(C(=O)Nc2cc(S(=O)(=O)N3CCOCC3)ccc2N2CCOCC2)cc1	-10.7%	–
COc1ccc(C2CC(c3cccs3)=Nc3ccccc3S2)cc1OC (stereo not given)	–	11.2 µM (active)

SMILES	activity change, negative = inhibition	Potency
Cc1ccc2nc(S(=O)(=O)O)[nH]c2c1	14.7%	–
COc1ccccc1CNC(=O)c1ccc(N(C)S(=O)(=O)c2ccc(C)cc2)cc1	10.7%	–
O=S(=O)(NC1CCCCC1)c1ccc(F)c2ccccc12	–	35.5 µM (active)
CCOc1ccc(Br)cc1S(=O)(=O)Nc1ccc(S(=O)(=O)Nc2cc(C)on2)cc1	4.99%	–
CN(C)CCOC1c2ccccc2-c2ccccc21	-15.1%	–
COc1ccc(-c2c(C#Cc3ccsc3)c3cc(-c4ccc(CN5CCOCC5)cc4)ccc3n2C)cc1	3.05%	–
NS(=O)(=O)c1ccc(CCNC(=O)CCCn2c(SCC(=O)N3CCCC3)nc3ccsc3c2=O)cc1	–	2 µM (active)
COc1cc(OC)cc(C(=O)NNC(=O)Cc2cccs2)c1	-4.33%	–
COc1ccc(-c2nnc(SCC(=O)c3cccs3)o2)c(OC)c1	-14.7%	–
COC1=NC2=NCCN2C(OC)=N1	-0.005%	–
CCC1(C)NC(=O)N(CC(=O)N2CCN(c3cccc(Cl)c3)CC2)C1=O (stereo not given)	7.91%	–
Cc1cc(N2CCN(c3ccccc3)CC2)nc(N2CCOCC2)n1	-27.5%	–
CCOc1ccc(CCNC(=O)COC(=O)c2c(OC)cccc2OC)cc1OCC	-15.3%	–
Cc1cn(COC/C=C/c2ccccc2)c(=O)[nH]c1=O	12.5%	–
Cc1ccc(S(=O)(=O)N2CCN(c3ncnc4ccccc34)CC2)cc1	–	8.91 µM (active)
Oc1ccc(Br)cc1C=Nc1ccc2[nH]ncc2c1	12.4%	–
NC(=O)C1CCN(C(=O)COc2cccc3cccnc23)CC1	19.5%	–
CCOC(=O)c1c(NC(=O)CSc2nnc(CN3CCOCC3)n2C)sc2c1CCCC2	–	22.4 µM (active)
CN(C)S(=O)(=O)c1cccc(NC(=O)COC(=O)c2cc(=O)[nH]c(=O)[nH]2)c1	16.2%	–
C[C@H](CO)N1C[C@H](C)[C@H](CN(C)CC2CC2)Oc2ccc(NC(=O)CCN3CCOCC3)cc2C1=O	-0.967%	–
CC1CCc2sc3nc(N4CCN(CCO)CC4)n4ncnc4c3c2C1 (stereo not given)	–	20 µM (active)
Cn1c(=O)c2c(nc(NCc3ccccc3)n2CC(N)=O)n(C)c1=O	9.34%	–

SMILES	activity change, negative = inhibition	Potency
C/C(=N\Nc1ccccc1)c1cccs1	3.85%	–
COc1cc2[nH]c(=S)n(Cc3ccc(F)cc3)c(=O)c2cc1OC	-14.5%	–
CC(C)CN(C(=O)COC(=O)c1ccc2ccccc2c1)c1c(N)n(Cc2ccccc2)c(=O)[nH]c1=O	-2.77%	–
Cc1onc(NC(=O)c2ccc([N+](=O)[O-])o2)c1Br	12.3%	–
O=C1CCC/C=C\C[C@@H](CC(=O)N(CCO)Cc2ccccc2)C(=O)NCCO1	-0.947%	–
C[C@H](NC(=O)c1ccccc1Cl)C(=O)OCC(=O)N1CCN(c2ccccc2)CC1	12.9%	–
O=C(Nc1ccc2nc3n(c(=O)c2c1)CCCCC3)c1ccccc1Cl	-29.4%	–
CC[n+]1cc(C)ccc1/C=C/c1ccc(N(C)C)cc1	–	5.62 µM (active)
COc1cc(CC(=O)Nc2nc(-c3ccc(F)c(F)c3)cs2)cc(OC)c1OC	–	10 µM (active)
O=C(COC(=O)c1ccccc1Cl)NC1CCCCCCC1	6.04%	–
CC(C)(C)OC(=O)C[C@@H]1C/C=C\C[C@@H](CC(=O)N[C@@H](CO)Cc2ccccc2)C(=O)N2CCC[C@H]2COC1=O	14%	–
Cc1ccc(S(=O)(=O)CCC(=O)OCC(=O)NCCc2ccc(S(N)(=O)=O)cc2)cc1	19.7%	–
CCC(=O)N1c2ccc(S(=O)(=O)NCc3ccco3)cc2CC1C (stereo not given)	4.82%	–
CC(OC(=O)c1cc2ccccc2[nH]1)C(=O)N(C)c1ccccc1 (stereo not given)	-6.2%	–
CCC(C)N(C(=O)CSc1nnnn1-c1ccccc1OC)C1CCS(=O)(=O)C1 (stereo not given)	-3.37%	–
Cc1ccc(C)c(OCC(=O)NNC(=O)C2CCC2)c1	-7.38%	–
COc1c(C)cccc1C(=O)Nc1cc(Cl)ccc1N1CCOCC1	7.94%	–
CN(C)C(=O)Oc1ccc2c(c1)O/C(=C\c1ccccc1)C2=O	-25.2%	–
c1ccc(Cc2cc[n+](Cc3ccccc3)cc2)cc1	20.7%	–
OC(c1ccccc1)C(CN1CCOCC1)c1ccccc1 (stereo not given)	–	12.6 µM (active)
Cc1ccc(/C=C/C(=O)OCC(=O)NCc2ccc(Cl)cc2)o1	1.37%	–
